Shiga toxin inh = blocks Shiga toxin action in Vero cells | Vero cells, Shiga toxin protein synthesis inhibition reporter | inhibition, % at 38.7 µM | 9.2% of 290,000 active; in the data active = inhibition mostly above about 28%, no sharp cut-off; inactive = mostly below about 43%
Cycloheximide cs = counter-screen for Shiga toxin inhibitors: cycloheximide protein synthesis inhibition; cell reporter, cycloheximide protein synthesis inhibition counterscreen; max response, %; 12% of 300,000 active; in the data active = max response mostly above about 13%, no sharp cut-off; inactive = mostly below about 14%; also: read at 38.3 µM for the half of the compounds with a filed dose
Pf growth 96h = P. falciparum growth inhibition at 96 hour, primary screen for plastid delayed-death inhibitors | Potency, µM (top dose mostly 28.7 µM), hits mostly inhibitors | AID 504834 | 6.9% of 320,000 active | P. falciparum luciferase reporter growth, 96 h
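96 h incubation, 37 C, 5% CO2, of luciferase-reporter P. falciparum-infected RBCs (2% hematocrit, 0.05% parasitemia final) with test compounds; endpoint luminescence.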
LmPK inhibitor = blocks Leishmania mexicana pyruvate kinase activity | Q27686 | purified LmPK, Kinase-Glo ATP luminescence, 1 h | Potency, µM (series often up to 57.5 µM), most hits filed as inhibitors | 0.37% of 290,000 active | AID 1721
Target sequence (Q27686 whole entry, looked up): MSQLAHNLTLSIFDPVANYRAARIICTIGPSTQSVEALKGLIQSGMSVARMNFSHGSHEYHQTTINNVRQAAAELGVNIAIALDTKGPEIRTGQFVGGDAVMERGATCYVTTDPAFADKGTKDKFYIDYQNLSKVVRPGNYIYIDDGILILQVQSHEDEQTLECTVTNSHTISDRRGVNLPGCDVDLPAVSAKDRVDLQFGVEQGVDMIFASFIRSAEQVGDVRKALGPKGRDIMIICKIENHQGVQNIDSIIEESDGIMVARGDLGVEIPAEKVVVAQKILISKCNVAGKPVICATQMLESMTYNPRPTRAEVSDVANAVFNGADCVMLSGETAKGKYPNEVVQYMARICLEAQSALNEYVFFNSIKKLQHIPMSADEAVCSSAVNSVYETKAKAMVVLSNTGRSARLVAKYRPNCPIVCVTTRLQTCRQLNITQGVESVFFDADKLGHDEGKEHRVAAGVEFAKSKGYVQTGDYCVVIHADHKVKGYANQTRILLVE
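Kinase-Glo luminescence read after 1 h RT reaction of 0.1 nM LmPK with 0.5 mM PEP and 0.1 mM ADP. Activity scaled between uninhibited and enzyme-free controls.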
Pf growth 48h = P. falciparum growth inhibition at 48 hours (one generation). Potency, µM (titrated, usually from 28.7 µM), hits mostly inhibitors. AID 504832. 5.9% of 310,000 active. P. falciparum luciferase growth in erythrocytes, 48 h
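Cell-based growth assay: transgenic P. falciparum expressing firefly luciferase, cultured in red cells within RPMI 1640 containing 0.5% w/v Albumax, 24 mM bicarbonate and gentamycin. A drop in luciferase activity indicates inhibition.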
Of the large screens only hits and unclear results are named; the others gave an inactive call. A selection: hits, their analogues and other compounds. The true share with any hit is near 22%. Unless noted, calls follow the shape of the dose curve; as a rule, active = well fitted inhibition curve with a large enough effect; inconclusive = small, poorly fitted or top-dose-only effect, or another doubt; inactive = no such curve, though single readings can be large or run the other way.

COc1ccc(CNc2ccc(-c3ccc(OC)cc3)nn2)cc1	Shiga toxin inh 39.9, Cycloheximide cs 18.9, Pf growth 96h inconclusive
COc1ccc(NC(=O)c2ccc(Cn3cc(Cl)cn3)cc2)cc1	none
Cc1ccc(NC(=O)CSc2nnc3c(n2)[nH]c2ccccc23)cc1	none
CC(=O)Nc1sc(/C(C#N)=C/c2ccc(Cl)c(Cl)c2)nc1-c1ccc(C)cc1	none
Nc1c(C(=O)N/N=C/c2ccccc2)cnn1-c1ccccc1	Shiga toxin inh 96, Cycloheximide cs 45
O=C(NCc1nc2ccccc2[nH]1)c1ccco1	none
CCOC(=O)CN1C(=O)S/C(=C/c2cccc([N+](=O)[O-])c2O)C1=O	Pf growth 96h inconclusive, Pf growth 48h inconclusive
CCCCN(C(=O)c1cc2ccccc2o1)c1c(N)n(CCC)c(=O)[nH]c1=O	none
COc1cccc(-n2c(C)nn(CCOc3ccccc3)c2=O)c1	none
CCOc1cc(N2CCOCC2)c(OCC)cc1NC(=O)c1ccc2ccccc2n1	Shiga toxin inh 52.5, Cycloheximide cs 27.8, Pf growth 96h inconclusive, Pf growth 48h 13.1µM
COc1ccc(CCNC(=O)C2CC(=O)N(C3CCCCCCC3)C2)cc1OC (configuration not stated)	Pf growth 96h inconclusive, Pf growth 48h inconclusive
COc1ccc(CNc2ccc(C)c(C)c2)c(OC)c1OC	Cycloheximide cs 24, Pf growth 48h inconclusive
COc1ccccc1OCc1cc(C(=O)N(C)CCC2CCCCO2)no1 (configuration not stated)	Shiga toxin inh 126.3, Cycloheximide cs 58.6, Pf growth 96h inconclusive
O=C(c1nc2n(n1)C(c1ccc(Cl)cc1)C=C(c1ccccc1)N2)N1CCOCC1 (configuration not stated)	Pf growth 48h 4.15µM
CCOC(=O)c1sc(NC(=O)c2ccc(S(=O)(=O)N(C)C)cc2)cc1C	Pf growth 96h 5.2µM (no result: Pf growth 48h)
O=C(C1CCCN(c2ncnc3c2nc2n3CCCCC2)C1)N1CCN(c2cccc(Cl)c2)CC1 (configuration not stated)	Pf growth 96h inconclusive, Pf growth 48h 13µM
CCOC(=O)c1cnc2ccc(Br)cc2c1NCCO	none
COC(=O)/C(C#N)=C1/C=Cc2ccccc2N1	Shiga toxin inh 68.0, Cycloheximide cs 34.3
CC1CCC(C(C)C)C(OC(=O)Cn2c(-c3ccc(F)cc3)[n+](C)c3ccccc32)C1 (configuration not stated)	Pf growth 96h inconclusive, Pf growth 48h 0.828µM
CCOC(=O)c1ccc(N2C(=O)C3C(/C=C/c4ccccc4)OC4(C(=O)c5ccccc5C4=O)C3C2=O)cc1 (configuration not stated)	Pf growth 96h inconclusive
CC1=CC(C)C(C[N+]2(C)CCCCC2)C(C)C1 (configuration not stated)	Pf growth 48h inconclusive
O=C(O)Cc1ccc2c(c1)N(S(=O)(=O)c1cccs1)CC(C(=O)O)O2 (configuration not stated)	none
O=C(OCC#CCSc1nc2ccccc2o1)c1cc2ccccc2o1	Cycloheximide cs 15
Cc1ccc(-n2cnc3c(sc4nc(N5CCOCC5)c5c(c43)CCCC5)c2=O)cc1	Pf growth 48h inconclusive
C=CC[C@@H]1C=C[C@H](O/N=C/c2ccc(C(=O)N3[C@H](c4ccc(C)cc4)[C@@H](C)CC[C@H]3C(=O)OC)cc2)[C@@H](CO)O1	Pf growth 96h inconclusive
O=C(O)c1ccc(NC(=S)NC(=O)c2ccc(-c3ccc(Br)cc3)o2)cc1	Pf growth 48h inconclusive
COc1ccc(NC(=O)/C(C#N)=C\c2ccc(-c3cccc(C(=O)O)c3C)o2)cc1	Shiga toxin inh 35.3, Cycloheximide cs 20.9, Pf growth 96h inconclusive, Pf growth 48h inconclusive
O=C(N/N=C/c1ccc(Br)s1)c1cccc([N+](=O)[O-])c1	Pf growth 96h 4.15µM, Pf growth 48h 2.94µM
CCOC(=O)c1cnc2ccc(Cl)cc2c1NCCN(C)C	Cycloheximide cs 26, Pf growth 96h 4.7µM, Pf growth 48h inconclusive
C=C1C(=O)O[C@H]2C[C@@H](C)[C@@H]3C=CC(=O)[C@@]3(C)C[C@H]12	Shiga toxin inh 46.7, Cycloheximide cs 40.2, Pf growth 96h 8.28µM, Pf growth 48h 5.22µM
NC(=O)Nc1ccc(C(=O)OCC(=O)Nc2ccc(Cl)cn2)cc1	none
COCCN(CC(=O)Nc1cccc(C)c1C)C(=O)c1oc2c(Cl)cccc2c1C	Pf growth 96h inconclusive, Pf growth 48h 9.28µM (no result: Shiga toxin inh, Cycloheximide cs, LmPK inhibitor)
COc1ccccc1N(CC(O)Cn1c(C)nc2ccccc21)S(=O)(=O)c1ccccc1 (configuration not stated)	Pf growth 48h inconclusive
Brc1cccc(-c2nnc(-c3ccccc3)o2)c1	Shiga toxin inh 55, Cycloheximide cs 27
CN(Cc1ccc(Cl)cc1)C(=O)CCl	Pf growth 96h inconclusive, Pf growth 48h inconclusive
O=C(NCc1ccco1)C(c1cccs1)N(Cc1ccccc1)C(=O)Cn1nnc2ccccc21 (configuration not stated)	Shiga toxin inh 49, Cycloheximide cs 30, Pf growth 96h inconclusive, Pf growth 48h inconclusive
O=C(CSc1nnnn1-c1ccc(Cl)cc1)NC(=O)Nc1ccc2c(c1)OCCO2	Shiga toxin inh 71.5, Cycloheximide cs 28.6
O=C(COc1ccccc1)N1CCCC1	Pf growth 96h inconclusive
CC(=O)N/C(=C\c1ccccc1)C(=O)OC(C)C(=O)NCc1ccccc1 (configuration not stated)	none (no result: Shiga toxin inh, Cycloheximide cs, LmPK inhibitor)
